Data as given in PubChem BioAssay (NCI).
This is part of a sample that, as a whole, favours compounds with a hit. Of some 79,000 tested, about 15% had one in any assay. The source made the active and inactive calls. No stated cut-off is given here; in the data, active means growth inhibition above about 70%; inactive means the rest.

How the values were obtained:
[1] = NCI Yeast Anticancer Drug Screen. Data for the mec2-1 strain (AID 157); conditions: S. cerevisiae mec2-1 strain, active compounds read high
Outline: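 Each compound was tested on mec2-1 yeast, a strain altered in DNA damage repair or cell cycle control. Growth inhibition is reported relative to vehicle.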

[2] = NCI Yeast Anticancer Drug Screen. Data for the rad14 strain (AID 159);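 further: 0% = growth of vehicle-treated control cultures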; conditions: S. cerevisiae rad14 strain growth inhibition, active compounds read high
Outline: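 Readout: yeast growth inhibition, referenced to vehicle-only cultures. Strain bears a defined alteration in DNA damage repair.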

[3] = NCI Yeast Anticancer Drug Screen. Data for the sgs1 mgt1 strain (AID 161);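 further: 0% = growth of cultures given vehicle only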; conditions: S. cerevisiae sgs1 mgt1 strain, active compounds read high
Outline: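 Mutant yeast exposed to compound; growth scored against vehicle-only wells.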

[4] = NCI Yeast Anticancer Drug Screen. Data for the CLN2oe strain (AID 163);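 further: 0% = growth of vehicle-only control cultures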; conditions: S. cerevisiae CLN2oe strain, active compounds read high
Outline: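 First, the altered yeast strain was treated with each compound; second, its growth was measured; finally, inhibition was derived by comparison with vehicle controls.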

[5] = NCI Yeast Anticancer Drug Screen. Data for the cln2 rad14 strain (AID 165);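 further: 0% = growth equal to vehicle treated cultures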; conditions: S. cerevisiae cln2 rad14 strain, active compounds read high
Outline: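 Test compounds were added to cln2 rad14 yeast cultures; inhibition of growth was then determined by comparison with vehicle treatment.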

[6] = NCI Yeast Anticancer Drug Screen. Data for the bub3 strain (AID 167); conditions: S. cerevisiae bub3 mutant strain, active compounds read high
Outline: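 Part of a panel of yeast mutants defective in DNA damage repair or cell cycle regulation. Each strain is grown with compound, and inhibition is calculated relative to solvent-treated cultures.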

[7] = NCI Yeast Anticancer Drug Screen. Data for the wt2 strain (AID 169);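 further: 0% = growth of vehicle-treated yeast cultures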; conditions: S. cerevisiae wt2 strain growth inhibition, active compounds read high
Outline: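 The panel's yeast strains carry defined changes in DNA repair or cell cycle genes. Each strain is grown with compound, and growth loss is scored relative to vehicle.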

[8] = NCI Yeast Anticancer Drug Screen. Data for the mlh1 strain (AID 171);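 further: 0% = growth of vehicle-treated control cultures of the same strain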; conditions: S. cerevisiae mlh1 strain growth inhibition, active compounds read high
Outline: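 Inhibition values reflect reduced yeast growth in the presence of compound, referenced to vehicle controls, using a strain chosen for its alteration in DNA repair or cell cycle control.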

[9] = NCI Yeast Anticancer Drug Screen. Data for the sgs1 strain (AID 173);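 further: 0% = growth of vehicle-only control cultures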; conditions: S. cerevisiae sgs1 mutant, active compounds read high
Outline: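 Vehicle-treated cultures served as reference for growth inhibition of a yeast strain altered in DNA damage repair or cell cycle control after compound exposure.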

[10] = NCI Yeast Anticancer Drug Screen. Data for the mlh1 rad18 strain (AID 175); conditions: S. cerevisiae mlh1 rad18 strain growth inhibition, active compounds read high
Outline: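 Inhibition values reflect reduced growth of mutant yeast versus vehicle-treated controls following compound exposure; the mutations affect DNA damage repair.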

[11] = NCI Yeast Anticancer Drug Screen. Data for the rad18 strain (AID 177); conditions: S. cerevisiae rad18 mutant growth inhibition, active compounds read high
Outline: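 Steps: expose repair-mutant yeast to compound; measure growth; express as inhibition relative to vehicle control.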

[12] = NCI Yeast Anticancer Drug Screen. Data for the rad52 strain (AID 147);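 further: 0% = growth of vehicle-treated control cultures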; conditions: S. cerevisiae rad52 mutant growth inhibition, active compounds read high
Outline: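 Inhibition of yeast growth, referenced to vehicle controls, was the measured output for a strain with defective DNA damage repair.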

[13] = NCI Yeast Anticancer Drug Screen. Data for the rad50EPP+ strain (AID 151);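 further: 0% = growth of vehicle-treated control cultures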; conditions: S. cerevisiae rad50 mutant strain, active compounds read high
Outline: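 Genetically defined yeast (rad50EPP+, DNA damage repair alteration) is grown with compound, and inhibition of growth is expressed relative to vehicle-treated controls.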

[14] = NCI Yeast Anticancer Drug Screen. Data for the mgt1 strain (AID 153); conditions: S. cerevisiae mgt1 mutant growth inhibition, active compounds read high
Outline: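 In the mgt1 strain, test compounds were added and growth inhibition was determined relative to vehicle-treated controls.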

[15] = NCI Yeast Anticancer Drug Screen. Data for the rad50 strain (AID 155);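 further: 0% = growth of vehicle-only cultures of the same strain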; conditions: S. cerevisiae rad50 strain growth inhibition, active compounds read high
Outline: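 Cells are treated with compound, grown, and their growth is then scored against vehicle-only cultures of the same repair-deficient yeast strain.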

[16] = NCI Yeast Anticancer Drug Screen. Data for the wt1 strain (AID 149);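 further: 0% = growth of vehicle-treated wt1 cultures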; conditions: S. cerevisiae wt1 strain (SPY 50644) growth inhibition, active compounds read high
Outline: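 The wt1 strain was treated with compounds, and growth was compared with vehicle-treated cultures to give inhibition.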

[17] = at 5.0 µM (retest, dose inferred, filed as 0.5)
[18] = at 50.0 µM (retest, dose inferred, filed as 5.0)

Measured: growth inhibition

CCCC(=O)Oc1ccc(/C=N/NC(N)=S)nc1
inactive: [1]; at 100.0 µM 42% | [2]; at 1.2 µM 2% | [2]; at 3.7 µM 2% | [2]; at 11.0 µM -17% | [2]; at 33.0 µM -19% | [2]; at 100.0 µM -21% | [3]; [17] -1% | [3]; [18] 25% | [3]; at 50.0 µM 28.4% | [4]; at 1.2 µM -5% | [4]; at 3.7 µM -7% | [4]; at 11.0 µM -11% | [4]; at 33.0 µM -6% | [4]; at 100.0 µM -8% | [5]; [17] -3% | [5]; [18] 33% | [5]; at 50.0 µM 11.3% | [6]; at 1.2 µM -5% | [6]; at 3.7 µM -6% | [6]; [17] -4% | [6]; at 11.0 µM -9% | [6]; at 33.0 µM -20% | [6]; [18] -14% | [6]; at 50.0 µM 0.95% | [6]; at 100.0 µM -21% | [7]; at 1.2 µM -13% | [7]; at 3.7 µM -5% | [7]; at 11.0 µM -6% | [7]; at 33.0 µM 6% | [7]; at 100.0 µM 10% | [8]; at 1.2 µM -9% | [8]; at 3.7 µM -6% | [8]; at 11.0 µM -8% | [8]; at 33.0 µM -9% | [8]; at 100.0 µM -14% | [9]; at 1.2 µM -10% | [9]; at 3.7 µM -5% | [9]; at 11.0 µM -2% | [9]; at 33.0 µM -9% | [9]; at 100.0 µM -1% | [10]; [17] -4% | [10]; [18] 26% | [10]; at 50.0 µM 19.1% | [11]; at 1.2 µM -7% | [11]; at 3.7 µM 2% | [11]; at 11.0 µM -2% | [11]; at 33.0 µM -8% | [11]; at 100.0 µM -10%

C=C1CC(CCCl)(c2ccccc2)OC1=O (centres undefined)
active: [12]; at 33.0 µM 88% | [12]; at 100.0 µM 99% | [13]; at 100.0 µM 92% | [14]; at 11.0 µM 78% | [14]; at 33.0 µM 98% | [14]; at 100.0 µM 99% | [15]; at 33.0 µM 91% | [15]; [18] 94% | [15]; at 50.0 µM 92.5% | [15]; at 100.0 µM 98% | [1]; at 33.0 µM 93% | [1]; [18] 98% | [1]; at 50.0 µM 93.5% | [1]; at 100.0 µM 99% | [2]; at 33.0 µM 95% | [2]; at 100.0 µM 99% | [3]; [18] 96% | [3]; at 50.0 µM 93.5% | [4]; at 33.0 µM 85% | [4]; at 100.0 µM 98% | [5]; [18] 93% | [5]; at 50.0 µM 90.9% | [6]; at 11.0 µM 76% | [6]; at 33.0 µM 96% | [6]; [18] 98% | [6]; at 50.0 µM 92.4% | [6]; at 100.0 µM 99% | [7]; at 33.0 µM 95% | [7]; at 100.0 µM 95% | [8]; at 11.0 µM 82% | [8]; at 33.0 µM 97% | [8]; at 100.0 µM 99% | [9]; at 33.0 µM 96% | [9]; at 100.0 µM 99% | [10]; [18] 98% | [10]; at 50.0 µM 91.2% | [11]; at 33.0 µM 94% | [11]; at 100.0 µM 99%
inactive: [12]; at 1.2 µM -37% | [12]; at 3.7 µM -25% | [12]; at 11.0 µM 17% | [13]; at 1.2 µM 0% | [13]; at 3.7 µM 2% | [13]; at 11.0 µM 19% | [13]; at 33.0 µM 48% | [14]; at 1.2 µM -25% | [14]; at 3.7 µM -3% | [15]; at 1.2 µM 0% | [15]; at 3.7 µM 13% | [15]; [17] 4% | [15]; at 11.0 µM 33% | [1]; at 1.2 µM -4% | [1]; at 3.7 µM 16% | [1]; [17] 13% | [1]; at 11.0 µM 65% | [2]; at 1.2 µM -2% | [2]; at 3.7 µM 25% | [2]; at 11.0 µM 60% | [3]; [17] -8% | [4]; at 1.2 µM 4% | [4]; at 3.7 µM 7% | [4]; at 11.0 µM 24% | [5]; [17] 18% | [6]; at 1.2 µM -6% | [6]; at 3.7 µM 37% | [6]; [17] 37% | [7]; at 1.2 µM -22% | [7]; at 3.7 µM -20% | [7]; at 11.0 µM 38% | [8]; at 1.2 µM 21% | [8]; at 3.7 µM 35% | [9]; at 1.2 µM 4% | [9]; at 3.7 µM 2% | [9]; at 11.0 µM 59% | [10]; [17] 22% | [11]; at 1.2 µM 0% | [11]; at 3.7 µM 13% | [11]; at 11.0 µM 61%

COC(=O)/C=C(/CC(=O)OC)C(=O)OC
inactive: [12]; at 1.2 µM 0% | [12]; at 3.7 µM -1% | [12]; at 11.0 µM -1% | [12]; at 33.0 µM -1% | [12]; at 100.0 µM -2% | [16]; at 1.2 µM -2% | [16]; at 3.7 µM 0% | [16]; at 11.0 µM -1% | [16]; at 33.0 µM -3% | [16]; at 100.0 µM -3% | [15]; at 1.2 µM 0% | [15]; at 3.7 µM -44% | [15]; [17] 59% | [15]; at 11.0 µM 4% | [15]; at 33.0 µM -4% | [15]; [18] 3% | [15]; at 50.0 µM 16.6% | [15]; at 100.0 µM -4% | [1]; at 1.2 µM -1% | [1]; at 3.7 µM -3% | [1]; [17] 12% | [1]; at 11.0 µM 1% | [1]; at 33.0 µM 0% | [1]; [18] 6% | [1]; at 50.0 µM 9.4% | [1]; at 100.0 µM -3% | [2]; at 1.2 µM 0% | [2]; at 3.7 µM 1% | [2]; at 11.0 µM 2% | [2]; at 33.0 µM 3% | [2]; at 100.0 µM -1% | [3]; [18] 15% | [3]; at 50.0 µM -8.4% | [4]; at 1.2 µM 0% | [4]; at 3.7 µM -4% | [4]; at 11.0 µM 0% | [4]; at 33.0 µM -2% | [4]; at 100.0 µM -2% | [5]; [17] 15% | [5]; [18] -1% | [6]; at 1.2 µM -4% | [6]; at 3.7 µM -3% | [6]; [17] 9% | [6]; at 11.0 µM -2% | [6]; at 33.0 µM -2% | [6]; [18] 15% | [6]; at 50.0 µM -15.2% | [6]; at 100.0 µM -1% | [7]; at 1.2 µM -3% | [7]; at 3.7 µM 8% | [7]; at 11.0 µM 0% | [7]; at 33.0 µM -1% | [7]; at 100.0 µM -1% | [8]; at 1.2 µM -2% | [8]; at 3.7 µM -1% | [8]; at 11.0 µM 0% | [8]; at 33.0 µM 0% | [8]; at 100.0 µM -2% | [9]; at 1.2 µM 0% | [9]; at 3.7 µM 1% | [9]; at 11.0 µM 3% | [9]; at 33.0 µM 2% | [9]; at 100.0 µM 3% | [10]; [17] 33% | [10]; [18] 1% | [10]; at 50.0 µM 10.8% | [11]; at 1.2 µM 3% | [11]; at 3.7 µM 2% | [11]; at 11.0 µM 1% | [11]; at 33.0 µM 1% | [11]; at 100.0 µM -4%
active: [3]; [17] 90% | [5]; at 50.0 µM 77.8%
